From PubChem
An excerpt weighted towards active compounds, which were near 12% of everything screened.
Pf growth 48h – inhibits P. falciparum growth in the first generation, 48 h; P. falciparum luciferase growth in erythrocytes, 48 h; Potency, µM (top dose mostly 28.7 µM), without a hit: at the top dose activity change, negative = inhibition, usual class: inhibitors; hit rate 5.9% among 310,000; also: % is scaled to controls: 0 for no effect and ±100 for the full control effect
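Parasite viability was followed by luminescence of a genomically integrated firefly luciferase. Cultures held 0.1% parasitemia at 2% hematocrit (final), incubated under 5% CO2 at 37 C.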
NS1 inh – influenza NS1 inhibition; Potency, µM (doses to about 46.1 µM), for inactives: at the highest dose activity, positive = more growth; hit rate 0.4% among 270,000; AID 2326; calls by dose curve; also: actives are rising curves; nearly all actives have a fitted effect of over 50% in size
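In this qHTS, NS1 from influenza A is expressed in budding yeast, where it slows growth. Cells are switched from glucose to 2% galactose medium (pH 6.0, -URA), treated with compound, and growth recovery is read at OD600.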
HCV inh – inhibitors of hepatitis C virus infection | hit rate 3.4% among 340,000 | Potency, µM (titrated, usually from 41.8 µM), inactives show at the highest dose activity change, negative = inhibition, most hits filed as inhibitors | Huh7.5.1 HCVcc-Cre infection, luciferase reporter, 44 h; also: % is scaled to controls: 0 for no effect and ±100 for the full control effect
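Infectious HCV cell culture screen: compound-treated cells (1,000/well, pre-plated 4 h) are infected with HCVcc-Cre at roughly 0.5 moi and grown 44 h. Infection is quantified by luciferase signal after 15 min substrate incubation at room temperature.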
Pf growth 96h – P. falciparum growth inhibition at 96 hour, primary screen for plastid delayed-death inhibitors; P. falciparum luciferase reporter growth, 96 h; Potency, µM (titrated, usually from 28.7 µM), inactives show at the top dose activity change, negative = inhibition, most hits filed as inhibitors; hit rate 6.9% among 320,000; AID 504834; also: % is scaled to controls: 0 for no effect and ±100 for the full control effect
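96 h incubation, 37 C, 5% CO2, of luciferase-reporter P. falciparum-infected RBCs (2% hematocrit, 0.05% parasitemia final) with test compounds; endpoint luminescence.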
AMA1 RON2 block – AMA1-RON2 (P. falciparum) interaction inhibition; AlphaScreen AMA1-biotinylated RON2 peptide binding; Potency, µM (series often up to 58.2 µM), inactives show top-dose activity change, negative = inhibition, usual class: inhibitors; hit rate 0.2% among 360,000;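 also: 0% = vehicle wells and -100% = peptide control; nearly all actives have a fitted effect of over 45% in size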
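AMA1 (3D7) with his tag at 25 nM final met compounds first, then biotinylated RON2 peptide at 25 nM; detection used donor plus acceptor beads, 10 µg/mL apiece, read by AlphaScreen after 30 min at room temperature.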
SARS PLP yeast – SARS-CoV PLP inhibition in yeast; S. cerevisiae expressing SARS-CoV PLpro, growth rescue; Potency, µM (top dose mostly 32.9 µM), for the others: at the highest dose activity, positive = growth rescue, most hits filed as activators; hit rate 0.19% among 330,000; calls by dose curve; also: 0% is about no effect; nearly all actives have a fitted effect of over 55% in size
The depositor's hits bear a star; [ ] = another dose, or the depositor's remark. Unless noted, calls follow the shape of the dose curve; as a rule, active = well fitted curve in the direction sought with a large enough effect; inconclusive = small, poorly fitted or top-dose-only effect, or another doubt; inactive = no such curve, though single readings can be large; an effect the other way counts as inactive or inconclusive. Potency is read from the fitted curve at half-maximal effect.

Results for O=C1OCCN1C(=O)[C@H]1[C@H](c2ccccc2)C(c2ccccc2)=NN1c1ccc(Br)cc1 ?
HCV inh: -22.7%; AMA1 RON2 block: 50.3%; SARS PLP yeast: -9.5%

What do the screens show for `O=C(Cc1cccc2ccccc12)NCC(=O)N1CCN(CC(=O)Nc2ccc(F)cc2)CC1`?
AMA1 RON2 block: -6.1%

Results for COc1cc(C#Cc2c(-c3cncn3C)n(C)c3ccc(-c4ccc5[nH]ccc5c4)cc23)cc(OC)c1 ?
Pf growth 48h: 1.47µM*; HCV inh: inconclusive; Pf growth 96h: 0.828µM*; AMA1 RON2 block: 26.1%; SARS PLP yeast: -1.4%

Results for O=C(Nc1nc2c(F)cc(F)cc2s1)c1ccccn1 ?
Pf growth 48h: 122.4%; HCV inh: 10µM*; Pf growth 96h: inconclusive; AMA1 RON2 block: 55.6%; SARS PLP yeast: -0.1%

Results for COC(=O)[C@@]1(Cc2ccc(F)cc2)[C@H]2c3cc(C(=O)N(C)C)n(Cc4c(CO)[nH]cc(C)c4=O)c3C[C@H]2CN1C(=O)c1ccccc1 ?
Pf growth 48h: 1.31µM*; NS1 inh: -8.7%; HCV inh: 2.8%[8.37 µM]; Pf growth 96h: 1.85µM*; AMA1 RON2 block: -3.8%; SARS PLP yeast: -15.3%

What do the screens show for `Nc1nc2ccc(Cl)cc2cc1C(=O)NC1CC1`?
AMA1 RON2 block: -10.0%

How did O=C(/C=C/c1cccc(Cl)c1)Nc1ccncc1 do in these assays?
Pf growth 48h: -7.8%; NS1 inh: -95.0%; HCV inh: -3.3%; Pf growth 96h: 13.7%; AMA1 RON2 block: 6.5%; SARS PLP yeast: -10.3%

What do the screens show for `Cc1ccc(O)c(Cc2cc(C)cc(Cc3cc(C)ccc3O)c2O)c1`?
AMA1 RON2 block: 2.6%

Results for COc1ccc(OCc2nnc(SCC(=O)NC3CCCCC3)o2)cc1 ?
Pf growth 48h: 43.1%; NS1 inh: -27.3%; HCV inh: 5.1%; Pf growth 96h: 3.6%; AMA1 RON2 block: -1.6%; SARS PLP yeast: -0.7%

What do the screens show for `COc1cc(C(=O)OC2C[C@H]3CC[C@@H](C2)N3)ccc1O` (stereo not given in full)?
Pf growth 48h: 11.7µM*; NS1 inh: 3.9%; HCV inh: -7.6%; Pf growth 96h: inconclusive; AMA1 RON2 block: -1.2%; SARS PLP yeast: 0.2%

How did C[C@@H]1CC=C[C@H]2[C@H]1C(=O)N(Cc1ccccc1)[C@H]2c1ccc2ccccc2c1Br do in these assays?
Pf growth 48h: 10.4µM*; NS1 inh: -34.7%; HCV inh: inconclusive; Pf growth 96h: inconclusive; AMA1 RON2 block: -9.4%; SARS PLP yeast: -3.5%

Results for O=C(CCc1ccccc1)NNC(=O)c1ccccc1Cl ?
Pf growth 48h: inconclusive; NS1 inh: 10.4%; HCV inh: 11.2%; Pf growth 96h: 2.94µM*; AMA1 RON2 block: 83.6%; SARS PLP yeast: 4.2%

How did NC(=O)C1CCN(c2nc(-c3ccccc3Cl)cs2)CC1 do in these assays?
Pf growth 48h: inconclusive; Pf growth 96h: 6.2%

What do the screens show for `COc1ccc(CN2C(=O)C(Cc3ccccc3)Nc3ncnc(N4CCN(c5ccccc5)CC4)c32)cc1` (stereo not given)?
Pf growth 48h: 2.62µM*; HCV inh: 3.16µM*; Pf growth 96h: 6.57µM*; AMA1 RON2 block: -14.7%; SARS PLP yeast: -1.0%

How did O=C(CN1C(=O)c2cccnc2Oc2ccc(Cl)cc21)NCCCc1ccccc1 do in these assays?
Pf growth 48h: inconclusive; NS1 inh: 6.1%; HCV inh: 11.2µM*; Pf growth 96h: 77.5%; AMA1 RON2 block: -7.7%; SARS PLP yeast: 6.1%

How did Cc1ccc(-c2csc(NC(=S)NC(=O)c3ccco3)n2)cc1 do in these assays?
Pf growth 48h: 59.9%; NS1 inh: 4.6%; HCV inh: -7.0%; Pf growth 96h: inconclusive; AMA1 RON2 block: 1.1%; SARS PLP yeast: 6.2%

What do the screens show for `COc1ccc(OC)c(NC(=S)N2CCN(C(=O)C3CCCO3)CC2)c1` (stereo not given)?
Pf growth 48h: 6.1%; NS1 inh: 7.6%; HCV inh: -2.2%; Pf growth 96h: -9.6%; AMA1 RON2 block: -8.9%; SARS PLP yeast: 0.1%
